Bioassay records from PubChem.
Only some compounds are listed: those with a hit (about 27% of all), similar ones and a draw of the others.
CYP2C9 activ: human CYP2C9 activators, primary screen, biochemical, luminescence; AID 1024, 2008; activation factor at 5 µM; 96,000 tested, 1.4% active; recombinant CYP2C9, luciferin-H conversion; hits give high values; factor 1 = untreated enzyme, 0 = blocked; Cytochrome P450 2C9 (Homo sapiens), P11712;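 active = activation factor of 2 or more for CYP2C9 at a 5 µM dose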;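 note: 0 = sulfaphenazole-blocked wells and 1 = vehicle-only wells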
CYP2C19 inh: blockers of cytochrome P450 2C19 activity – biochemical, luminescence, ADME assay, primary screen; 96,000 tested, 21% active; AID 778, 2007; CYP2C19 Supersomes, luciferin-H EGE luminescence, 30 min; inhibition, % at 5 µM;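 active = CYP2C19 inhibition above a set limit at 5 µM in the primary screen, cut at about 50% in these data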;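 note: plate controls were negative control wells for no effect and 2.5 mM tranylcypromine positive control for full effect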
Target sequence (P33261 whole entry, looked up): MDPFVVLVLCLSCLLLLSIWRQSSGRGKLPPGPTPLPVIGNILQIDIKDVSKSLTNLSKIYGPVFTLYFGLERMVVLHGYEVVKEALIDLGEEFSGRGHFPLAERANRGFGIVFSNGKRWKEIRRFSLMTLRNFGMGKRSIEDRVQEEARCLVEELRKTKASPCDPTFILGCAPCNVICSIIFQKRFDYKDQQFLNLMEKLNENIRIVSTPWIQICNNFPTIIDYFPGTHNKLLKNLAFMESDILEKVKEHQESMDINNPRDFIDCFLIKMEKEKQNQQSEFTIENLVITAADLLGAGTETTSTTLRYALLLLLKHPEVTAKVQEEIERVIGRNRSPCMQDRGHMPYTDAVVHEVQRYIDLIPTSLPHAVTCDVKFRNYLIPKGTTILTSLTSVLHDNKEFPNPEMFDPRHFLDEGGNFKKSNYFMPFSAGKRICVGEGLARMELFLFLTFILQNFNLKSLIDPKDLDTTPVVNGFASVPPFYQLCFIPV
CYP2C19 activ: human CYP2C19 activators, primary screen, biochemical, luminescence; 96,000 tested, under 10 active; recombinant CYP2C19, luciferin-H EGE luminescence; hits give high values; 0 = fully inhibited enzyme, 1 = untreated enzyme; activation factor at 5 µM; Cytochrome P450 2C19 (Homo sapiens), P33261;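 active = activation factor of at least 2 at 5 µM in the primary screen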;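 note: 0 = wells with 2.5 mM tranylcypromine and 1 = vehicle-only wells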
Cav32 inh: Cav3.2 calcium influx blockers – cell-based, Fluo-4 calcium fluorescence, FDSS, MLSMR library, primary screen. Voltage-dependent T-type calcium channel subunit alpha-1H (Homo sapiens), O95180. Cav3.2-expressing cells; hits give low values. B-score at 10 µM. 100,000 tested, 4% active;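 active = single-dose well whose peak fluorescence ratio is a statistical outlier from its plate by either plate-standardised score or position-corrected B-score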
CYP2C9 inhib: blockers of cytochrome P450 2C9 activity – biochemical, luminescence, ADME assay, primary screen; P11712; CYP2C9 Supersomes, luciferin-H conversion; inhibition, % at 5 µM; 96,000 tested, 20% active; AID 777, 2007;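 active = blocking of liver enzyme CYP2C9 beyond about 50% at 5 µM, limit read from the data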
An asterisk follows results filed as active.

For O=C(COn1nnc2ccc(Cl)cc21)NCc1ccccc1 the results were CYP2C9 activ 1.2, CYP2C19 inh 47.1, CYP2C19 activ 0.5 and CYP2C9 inhib -15.8.
Screening COCCn1c(=O)c2cc3c(=O)n(CCOC)c(=O)c3cc2c1=O returned CYP2C9 activ 0.7, CYP2C19 inh 26.6, CYP2C19 activ 0.7, Cav32 inh -0.212 and CYP2C9 inhib 35.0.
`CC(C)Cc1nc(NCCN2CCOCC2)c(C#N)c2c1COC(C)(C)C2` gave CYP2C9 activ 0.2, CYP2C19 inh 88.0*, CYP2C19 activ 0.1, Cav32 inh -0.0021 and CYP2C9 inhib 78.9*.
O=C(O)C[C@H]1c2cc(C(F)(F)F)ccc2S(=O)(=O)N1C1CCCCC1 was read as Cav32 inh 1.
`CC(C)c1nnc(SCC(=O)N2CCc3ccccc32)n1C` gave Cav32 inh 0.639.
`CCN(CC)S(=O)(=O)c1cc(C(=O)N2CCc3ccccc32)ccc1Cl` gave CYP2C9 activ 0.7, CYP2C19 inh 28.5, CYP2C19 activ 0.7 and CYP2C9 inhib 28.2.
Screening C=CCOc1ccccc1C1NC(=O)NC(C)=C1C(=O)NCc1ccccc1 (stereo not given) returned CYP2C9 activ 0.6, CYP2C19 inh 18.3, CYP2C19 activ 0.8, Cav32 inh 0.4 and CYP2C9 inhib 40.6.
Screening Cn1c(Cc2ccccc2)nnc1SCC(=O)Nc1ccc2c(c1)OCO2 returned CYP2C9 activ 0.5, CYP2C19 inh 86.9*, CYP2C19 activ 0.1, Cav32 inh 0.951 and CYP2C9 inhib 54.8*.
Screening CCn1c(SCC(=O)Nc2ccccc2OC)nc2ccccc2c1=O returned CYP2C9 activ 0.1, CYP2C19 inh 60.7*, CYP2C19 activ 0.4, Cav32 inh -1 and CYP2C9 inhib 85.5*.
Screening Cc1cccc(N2C(=O)C3C4CC(C(Br)C4Br)C3C2=O)n1 (stereo not given) returned CYP2C9 activ 0.9, CYP2C19 inh 11.2, CYP2C19 activ 0.9, Cav32 inh 0.967 and CYP2C9 inhib 12.1.
`CCn1cc(C(=O)NCc2cccnc2)c(=O)c2cc(F)c(N3CCN(C(=O)c4ccco4)CC3)cc21` gave CYP2C9 activ 0.3, CYP2C19 inh 16.1, CYP2C19 activ 0.8, Cav32 inh 1.57 and CYP2C9 inhib 68.0*.
`CC(C)CCn1nnnc1C(c1ccc(N(C)C)cc1)N1CCN(C(=O)c2ccco2)CC1` (stereo not given) gave CYP2C9 activ 0.3, CYP2C19 inh 90.5*, CYP2C19 activ 0.1, Cav32 inh 0.0189 and CYP2C9 inhib 65.7*.
For N#Cc1ccc(CSc2nnc(-c3cccnc3)n2-c2ccccc2)cc1 the results were CYP2C9 activ 1, CYP2C19 inh 6.5, CYP2C19 activ 0.9, Cav32 inh 1.95 and CYP2C9 inhib 4.7.
COC(=O)c1ccsc1NC(=O)CN1CCN(Cc2ccc3c(c2)OCO3)CC1 was read as CYP2C9 activ 0.4, CYP2C19 inh 46.1, CYP2C19 activ 0.5, Cav32 inh -0.315 and CYP2C9 inhib 56.0*.
Screening COC(=O)CCC(=O)Nc1ccc(Br)cc1 returned CYP2C9 activ 0.6, CYP2C19 inh 65.3*, CYP2C19 activ 0.3, Cav32 inh 0.407 and CYP2C9 inhib 38.1.
Cc1cc(-n2c(C)cc(C(=O)CSc3nnnn3-c3ccccc3)c2C)no1 was read as CYP2C9 activ 0.8, CYP2C19 inh 42.9, CYP2C19 activ 0.6, Cav32 inh -1.85 and CYP2C9 inhib 23.0.
COc1ccc(Cn2c(/C=C/c3ccccc3)nc3ccccc32)cc1 was read as CYP2C9 activ 0.1, CYP2C19 inh 37.9, CYP2C19 activ 0.6, Cav32 inh -2.91 and CYP2C9 inhib 91.4*.
Screening O=C(Nc1ccc(OCC(=O)N2CCC(Cc3ccccc3)CC2)cc1)c1ccco1 returned CYP2C9 activ 0.1, CYP2C19 inh 94.6*, CYP2C19 activ 0.1, Cav32 inh -7.2* and CYP2C9 inhib 86.8*.
Screening CCCCn1c(SCC(=O)Nc2nc(C)cs2)nnc1-c1cccnc1 returned CYP2C9 activ 1.1, CYP2C19 inh 0.5, CYP2C19 activ 1, Cav32 inh 0.633 and CYP2C9 inhib -5.8.
`Clc1ccc(NC2=NCCCCC2)cc1` gave CYP2C9 activ 1.1, CYP2C19 inh 8.0, CYP2C19 activ 0.9, Cav32 inh 0.477 and CYP2C9 inhib -14.2.
`COc1ccccc1NS(=O)(=O)c1ccc(C(=O)OCC(=O)NCc2ccco2)cc1` gave CYP2C9 activ 0.2, CYP2C19 inh 83.6*, CYP2C19 activ 0.2, Cav32 inh -0.446 and CYP2C9 inhib 84.7*.
Screening CC(=O)Cc1nsc(NC(=O)C2Cc3ccccc3C(=O)O2)n1 (stereo not given) returned CYP2C9 activ 1.1, CYP2C19 inh -3.1, CYP2C19 activ 1, Cav32 inh -0.0144 and CYP2C9 inhib -5.0.
Screening O=C(NCCN1CCOCC1)c1cnn2c(-c3ccccc3)cc(-c3ccccc3)nc12 returned CYP2C9 activ 0.6, CYP2C19 inh 57.3*, CYP2C19 activ 0.4, Cav32 inh -1.38 and CYP2C9 inhib 36.0.
`O=C(COC(=O)C1CC1)NCc1ccccc1Cl` gave CYP2C9 activ 0.8, CYP2C19 inh 69.5*, CYP2C19 activ 0.3, Cav32 inh -0.405 and CYP2C9 inhib 18.2.
For CCOC(=O)/C=C1\SCC(=O)N1Cc1nnc(-c2ccccc2Br)o1 the results were CYP2C9 activ 0.3, CYP2C19 inh 75.5*, CYP2C19 activ 0.2, Cav32 inh -0.59 and CYP2C9 inhib 72.1*.
COc1ccc(NC(=O)C(CC(C)C)NC(=O)c2ccccc2C)cn1 (stereo not given) was read as CYP2C9 activ 0.5, CYP2C19 inh 53.9*, CYP2C19 activ 0.5, Cav32 inh 0.292 and CYP2C9 inhib 51.6*.
Screening CCOC(=O)c1nn(-c2ccc(F)cc2)c(-c2ccccc2)c1C(=O)c1ccccc1 returned CYP2C9 activ 0.7, CYP2C19 inh 1.1, CYP2C19 activ 1, Cav32 inh -0.431 and CYP2C9 inhib 31.4.
`N#Cc1c(NC(=O)CN2CCN(C(=O)c3ccco3)CC2)sc2c1CCCCC2` gave CYP2C9 activ 0.8, CYP2C19 inh 26.5, CYP2C19 activ 0.7, Cav32 inh 0.3 and CYP2C9 inhib 22.1.
Cc1ccc(C)c(N2CCN(C(=O)C3CCN(S(=O)(=O)c4cccc5nsnc45)CC3)CC2)c1 was read as CYP2C9 activ 0.5, CYP2C19 inh 40.2, CYP2C19 activ 0.6 and CYP2C9 inhib 49.0.
COc1cc(/C=N/NC(=O)c2c(-c3ccccc3)noc2C)ccc1O was read as CYP2C9 activ 0.2, CYP2C19 inh 52.5*, CYP2C19 activ 0.5, Cav32 inh 0.393 and CYP2C9 inhib 76.7*.
`COc1cc(OC)cc(C(=O)N2CCN(C3CCN(Cc4ccccc4)CC3)CC2)c1` gave CYP2C9 activ 1.3, CYP2C19 inh -3.5, CYP2C19 activ 1, Cav32 inh 1.51 and CYP2C9 inhib -31.9.
Screening CCN(CC)S(=O)(=O)c1ccc(NC(=O)C(C)N(c2ccc(OC)cc2)S(C)(=O)=O)cc1 (stereo not given) returned CYP2C9 activ 0.4, CYP2C19 inh 6.9, CYP2C19 activ 0.9, Cav32 inh -0.466 and CYP2C9 inhib 55.6*.
